Compound activity from PubChem.
Rab9 promoter act = activates the Rab9 promoter; Huh7 Rab9 promoter-luciferase reporter, luminescence, 24 h; Potency, µM (doses to about 9.22 µM), without a hit: top-dose activation, negative = inhibition, most hits filed as activators; 2.8% of 320,000 active; AID 485297; further: % of control where 0% means no effect; nearly all actives have a fitted effect of over 60% in size
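Luminescence read-out: Huh7 cells stably expressing Rab9-luciferase, treated 24 h with compound at 37 °C, then lysed with luciferase reagent for 10 min at ambient before reading.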
SMN2 splice enh = increases expression of the SMN2 splice variant; 2.8% of 210,000 active; HEK293 SMN2-luciferase splicing reporter, luminescence, 30-36 h; AID 1458; Potency, µM (highest dose often 46.1 µM), inactives show top-dose activity change, positive = activation, usual class: activators; further: % of control where 0% means no effect; nearly all actives have a fitted effect of over 55% in size
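qHTS luciferase splicing reporter: luminescence rises when SMN2 exon 7 is included in transfected HEK293 cells. Compound exposure lasted 30-36 h at 37C, with 4.5 mM final sodium butyrate as control, followed by a ONE-Glo read.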
FLuc counter = inhibits or activates purified firefly luciferase, miR-21 counter-screen. 6.9% of 360,000 active. purified FLuc, Km substrates, luminescence inhibition. P08659. Potency, µM (top dose mostly 57.5 µM), inactives show at the highest dose activity change, negative = inhibition, actives largely listed as inhibitors;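 further: plate controls were vehicle for no effect and reference inhibitor for full effect; nearly all actives have a fitted effect of over 55% in size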
Target sequence (P08659 whole entry, looked up): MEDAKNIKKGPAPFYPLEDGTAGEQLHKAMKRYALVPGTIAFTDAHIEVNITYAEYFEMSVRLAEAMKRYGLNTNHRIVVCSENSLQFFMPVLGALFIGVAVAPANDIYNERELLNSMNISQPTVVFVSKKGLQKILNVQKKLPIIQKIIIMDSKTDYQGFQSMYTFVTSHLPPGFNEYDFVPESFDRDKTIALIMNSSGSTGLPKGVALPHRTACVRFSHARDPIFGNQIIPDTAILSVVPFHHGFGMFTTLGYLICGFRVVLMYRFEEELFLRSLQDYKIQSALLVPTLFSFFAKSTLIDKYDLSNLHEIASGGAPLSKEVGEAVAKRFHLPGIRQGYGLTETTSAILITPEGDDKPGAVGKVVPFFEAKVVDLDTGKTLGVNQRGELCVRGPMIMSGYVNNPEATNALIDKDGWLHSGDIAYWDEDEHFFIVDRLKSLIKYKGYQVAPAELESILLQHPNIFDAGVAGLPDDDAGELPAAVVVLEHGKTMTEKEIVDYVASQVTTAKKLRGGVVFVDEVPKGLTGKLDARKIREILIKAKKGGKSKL
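Purified P. pyralis luciferase, 10 nM final, with Km-level 10 uM D-luciferin and 10 uM ATP in 50 mM Tris acetate pH 7.5, 10 mM Mg acetate, 0.01% Tween-20, 0.05% BSA; 6-point qHTS titration about 60 µM downward; luminescence read.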
Luc counter = Kinase-Glo luciferase inhibition (counter-screen). Kinase-Glo luciferase, ATP luminescence, 8 min. 0.28% of 200,000 active. AID 1379. Q27757. Potency, µM (top dose mostly 38.3 µM), for inactives: at the top dose activity change, negative = inhibition, hits mostly inhibitors; further: on the % scale 0 is the no-effect control and ±100 the full control effect; nearly all actives have a fitted effect of over 60% in size
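Substrate mix (final 50 mM imidazole pH 7.2, 50 mM KCl, 7 mM MgCl2, 10 uM ATP, 0.01% Tween 20, 0.05% BSA) plus pin-tool compound, then Kinase-Glo detection mix; 8 min ambient, luminescence read.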
NPC1 prom act = activates the NPC1 promoter; Huh7 NPC1 promoter luciferase reporter, 24 h; Potency, µM (series often up to 9.22 µM), without a hit: at the highest dose activation, actives largely listed as activators; 2.4% of 320,000 active; AID 485313; further: % of control where 0% means no effect; nearly all actives have a fitted effect of over 60% in size
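Readout is luciferase luminescence, reflecting NPC1 promoter activation in stably transfected Huh7 cells after 24 h compound exposure at 37 °C in reduced-serum medium with 10% FBS.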
ELG1 genotoxic = inducers of genotoxicity in HEK293T ELG1-luciferase cells. Potency, µM (doses to about 46 µM), for the others: at the top dose activity change, positive = activation, actives largely listed as activators. 1.3% of 330,000 active. HEK293T ELG1-luciferase reporter, luminescence, 16 h. AID 504466; further: % of control where 0% means no effect; nearly all actives have a fitted effect of over 60% in size
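Step 1: seed 2,000 HEK293T ELG1-luciferase cells per well. Step 2: add compound or DMSO, incubate 16 hr at 37 °C. Step 3: ONE-Glo, 30 min at room temperature, read luminescence.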
Active calls of the source: *; ? = inconclusive; · = no result shown; [ ] = remark or other dose. A selection: hits, their analogues and other compounds. The true share with any hit is near 7.3%. The call rests on the fitted dose curve; in most records, active means well fitted curve in the direction sought with a large enough effect; inconclusive means small, poorly fitted or top-dose-only effect, or another doubt; inactive means no such curve, though single readings can be large; an effect the other way counts as inactive or inconclusive. Potency means the concentration at half of the fitted maximal effect.

SMILES	Rab9 promoter act	SMN2 splice enh	FLuc counter	Luc counter	NPC1 prom act	ELG1 genotoxic
CCCc1nc(SCC(=O)NNC(=O)C2CCCCC2)c2ccccc2n1	0.6%	-15.7%	4.5%	-2.8%	3.3%	-0.9%
Cc1ccsc1/C=N/Nc1nc2ccccc2s1	1.78µM*	1µM*	1.69µM*	?	3.55µM*	1.46µM*
CCOC(=O)C1=C(COC(=O)CCc2ccc(CC)cc2)NC(=O)NC1C (stereo not drawn)	0.4%	·	-0.1%	·	1.6%	0.7%
CC(NC(=O)c1ccc(N2CCCC2=O)cc1)c1ccccc1 (stereo not drawn)	14.9%	-16.3%	-7.7%	-2.5%	0.2%	6.2%
Cc1cc(CNCc2cn(C)nc2-c2ccc(Oc3ccccc3)cc2)on1	-0.1%	·	-13.6%	·	-3.5%	-8.3%
Cn1c2ccccc2c2nnc(SCC(=O)Nc3cccc(O)c3)nc21	5.8%	·	6.75µM*	·	-0.8%	10.9%
CCc1ccc2nc(N3CCN(C(=O)c4ccco4)CC3)sc2c1	·	·	10.7µM*	·	·	·
CC(=O)Nc1ccc(S(=O)(=O)Nc2nc3ccccc3s2)cc1	-0.1%	20.9%	4.9%	-3.7%	-1.0%	-0.1%
O=c1c(-c2cccs2)nc2cnc(N3CCNCC3)nc2n1-c1ccccc1	·	-11.4%	·	-0.8%	·	·
CC(C)Oc1ccc(-c2cc(C(=O)NCCN3CCOCC3)c3ccccc3n2)cc1	25.1%	29.0%	1.51µM*	-5.9%	?	5.6%
COc1ccc(NC2CCCN(C(=O)CN3CCOC3=O)C2)cc1OC (stereo not drawn)	-6.6%	·	0.7%	·	-2.5%	-1.6%
COc1cccc(-c2nc(-c3ccccn3)no2)c1	0.112µM*	-75.2%	0.338µM*	7.94µM*	?	1.9%
CC(=O)Nc1ccc(NC(=O)C(C)OC(=O)/C=C/c2cnc3ccccc3n2)cc1 (stereo not drawn)	-13.9%	·	-0.1%	·	-1.2%	-1.5%
CCN(Cc1ccccc1)C(=O)c1ccc(C(=O)N(CC)Cc2ccccc2)cc1	-6.6%	·	8.0%	·	-11.1%	-4.5%
COc1cccc(NC(=O)Nc2cc(-c3cn4cccnc4n3)ccc2OC)c1	·	8.91µM*	1.35µM*	·	·	·
O=C(N/N=C/c1ccc(O)c(O)c1O)/C(=C/c1ccc([N+](=O)[O-])cc1)NC(=O)c1ccccc1	-9.2%	1.3%	10.7µM*	-2.7%	-2.8%	1.7%
COc1ccccc1-c1noc(-c2ccccc2C(=O)Nc2cccnc2)n1	-3.3%	23.7%	15.1µM*	-15.6%	-3.8%	-5.1%
O=C(/C=C/c1ccc2c(c1)OCO2)Nc1c(C(=O)O)[nH]c2ccccc12	-1.5%	-0.7%	7.57µM*	0.3%	8.3%	-1.8%
CC(C)(C)c1ccc(C(=O)/C(C#N)=C/c2cccs2)cc1	4.9%	·	1.2µM*	·	0.1%	1.7%
Cc1ccnc(NC(=O)c2ccc(Cl)s2)c1	1.58µM*	·	7.57µM*	·	3.16µM*	?
O=[N+]([O-])c1cccc(-c2nc(-c3ccccn3)no2)c1	0.398µM*	·	4.78µM*	·	0.708µM*	?
COc1ccc(-n2nc(C(=O)NCC(=O)N3CCCC(C)C3)c3ccccc3c2=O)cc1Cl (stereo not drawn)	-0.9%	·	5.36µM*	·	-2.4%	-2.3%
Cc1cccc(NC(=O)N2CCC(N3CCN(Cc4ccccc4)C(=O)C3=O)CC2)c1C	·	·	3.7%	·	·	·
COc1ccc(C)cc1NC(=O)C(OC(=O)CNC(=O)c1ccc(Br)cc1)c1ccccc1 (stereo not drawn)	-3.9%	18.9%	2.8%	-1.1%	1.9%	1.6%
Cc1ccc(C(=O)NCCCc2ccccc2)c(Cl)c1	2.24µM*	·	8.49µM*	·	2.51µM*	?
SMILES	Rab9 promoter act	SMN2 splice enh	FLuc counter	Luc counter	NPC1 prom act	ELG1 genotoxic
COc1cccc(OCc2cc(C(=O)N(C)CCC3CCCCO3)no2)c1 (stereo not drawn)	?	·	?	·	?	11.8%
CC(=O)Nc1ccc(-c2csc(NNC(=O)c3ccc(C)cc3)n2)cc1	-2.5%	-16.5%	1.7%	0.1%	-3.9%	-5.6%
O=c1oc2ccc(Br)cc2cc1-c1csc(-c2ccccc2)n1	·	·	2.3%	·	·	·
CCOC(=O)c1c(/N=C/C2=C(O)CC(C)(C)CC2=O)sc(C)c1C	-12.3%	-4.4%	2.3%	-1.8%	-0.9%	0.0%
COc1ccc2nc(N3CCOCC3)cc(C)c2c1	2.82µM*	11.2µM*	5.36µM*	-1.0%	?	8.2µM*
CCOC(=O)c1c(NC(=O)CSc2nccn2C)sc(C(=O)NC)c1C	1.6%	·	0.2%	·	-0.4%	1.7%
c1ccc2c(OCCCCN3CCCC3)cccc2c1	-1.8%	·	-0.6%	·	-5.5%	-14.9%
COc1cccc(NC(=O)c2cncs2)c1	-1.9%[1.84 µM]	·	-6.4%	·	0.4%	-0.1%
O=C(/C=C/N1CCOCC1)c1coc2ccccc12	1.41µM*	·	9.53µM*	-8.4%	1.58µM*	?
O=C1NC2(CCCCCC2)C(=O)N1Cc1ccccc1	-4.6%[1.84 µM]	·	-1.0%	·	-4.8%	-3.1%
Cc1ccccc1OCC(O)CN1CCC(C)CC1 (stereo not drawn)	-2.0%	-7.1%	-0.8%	2.9%	-2.8%	-4.6%
Cc1ccc(/C=N/c2sc3c(c2C(N)=O)CCCC3)o1	3.98µM*	?	10.7µM*	-4.0%	?	12.1%
CNC(=O)C1(C)C=CCN1C(=O)c1ccccc1 (stereo not drawn)	0.3%	0.0%	0.8%	-1.2%	1.1%	1.2%
CCc1nnc(NC(=O)CSc2nc(C)c3c(c2C#N)CCCC3)s1	?	·	8.49µM*	·	?	7.5%
Cc1nc2ccc(Cl)cc2nc(C)/c1=N\O	5.4%	-8.0%	?	2.0%	-0.1%	18.4µM*
CC(=O)c1cccc(Nc2c3c(nc4ccccc24)CCC3)c1	-24.4%	·	-2.4%	·	-37.3%	-0.1%
CCc1ccc2nc(N3C(=O)C(O)=C(C(=O)c4ccco4)C3c3cccs3)sc2c1 (stereo not drawn)	1.4%	?	?	3.1%	-4.6%	4.6%
Cc1cc(C)cc(C(=O)NCC(=O)OCC(=O)Nc2ccc(C)cc2Br)c1	5.2%	15.3%	-18.4%	2.8%	-3.8%	4.5%
CCN(CC)c1ccc(/C=N/NC(=O)c2cc3ccccc3[nH]2)cc1	19.2%	·	12µM*	·	3.2%	2.2%
CC(C)(C)OC(=O)N1Cc2ccccc2C[C@H]1C(=O)NCC(=O)Nc1ccc2c(c1)OCCO2	0.1%	·	21.3µM*	·	0.8%	?
O=C(O)c1ccc(CSc2nnc(-c3ccccc3Br)o2)cc1	-0.9%	·	23.9µM*	·	2.1%	6.4%
Cc1ccc2nc(CCc3nc4ccc(C)cc4o3)oc2c1	8.2%	-3.5%	-1.6%	-2.7%	-2.0%	15.4%
COC(=O)c1c(NC(C)=O)sc(C(=O)Nc2ccccc2F)c1C	?	7.08µM*	-0.1%	5.3%	?	?
Cc1cccc(-n2ncc3c(NC4CCCC4)ncnc32)c1	·	·	3.01µM*	·	·	·
